About 83,000 compounds went through this panel and 20% of them were active in at least one assay; those are over-represented in the sample as a whole.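 Assay: single dose, 48 h. Readout: percent growth (0 = no net growth; negative = cell death). Active: <10.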 Unmarked numbers belong to inactive results. Activity calls are given as the source filed them.

The subject of this experiment is SNB-75 CNS. Kind of experiment: NCI-60 one-dose screen, 48 h (100 = growth as untreated, 0 = no growth, -100 = all killed). The conditions noted are these: 10 µM unless noted.
`O=C1OC(Cc2ccccc2)C1c1ccccc1` (stereo not drawn): the growth was 92.1%.
Regarding `O=C1Nc2cc(-c3ccc(NC(=O)c4ccccc4)cc3)ccc2/C1=C/c1ccc[nH]1`, the growth was 99%.
Turning to `O=C(N/N=C/c1cc2ccccc2n2nnnc12)Nc1ccccc1`, the growth is 103%.
With `O=C1c2ccc3c4c(ccc(c24)C(=O)N1CCCNCc1ccccc1)C(=O)N(CCCNCc1ccccc1)C3=O`, the growth was -97.2% (active).
For `C=C1C(=O)O[C@H]2[C@H]1CC/C(COC(=O)NCCc1c[nH]c3ccc(OC)cc13)=C\CC[C@@]1(C)O[C@@H]21`, the growth is 55.5%.
On to `CCOc1ccc(Nc2nc(-c3ccc4c(c3)NC(=O)CO4)cs2)cc1`, for which the growth is 56.8%.
The result for `COc1ccc(C(=O)c2cc(C)c(OC)c(C)c2)c(OC)c1OC(=O)C(Cl)Cl` reads 56.3%; that for `CN(C)c1ccc(Nc2c3ccccc3nc3cc(NC(=O)CCN4CCCC4)ccc23)cc1`, -0.0133% (active).
On to `Cc1nc(N)nc(N[C@@H](C)c2nc3cccc(NCc4ccc(C(=O)NO)cc4)c3c(=O)n2-c2ccccc2)n1`, for which the growth was 69.6%.
Take `COc1ccc(C/C(=C(\C)c2ccc(OCCN3CCCC3)cc2)c2ccc(OCCN3CCCC3)cc2)cc1`: the growth is 83.2%.
Turning to `NC(=NCCCOc1ccc(F)cc1)Nc1ccc(Cl)cc1`, the growth was 80.9%.
As for `CCCOC(=O)N[C@H]1CCc2c(Cl)c(OC)c(OC)c(OC)c2-c2ccc(SC)c(=O)cc21`, the growth is 31.2%.
Regarding `N#Cc1c(NC(=O)NCc2ccccc2)sc2c1CCCC2`, the growth was 27%.
With `NCCCCCCNc1cc(-c2cccc(OC(F)(F)F)c2)nc2ccc(N3CCCC3)cc12`, the growth is -32.4% (active).
For the molecule `C[C@H]1[C@H](C)CC[C@]2(C(=O)NCC#CCN3CCN(C)CC3)CC[C@]3(C)C(=CC[C@@H]4[C@@]5(C)Cc6c([nH]c7ccccc67)C(C)(C)[C@@H]5CC[C@]43C)[C@H]12`, the growth was 90.1%.
Consider `N#Cc1c(NCc2ccccc2I)sc2c1CCCCC2`, for which the growth is 84.8%.
As for `CN1C(=O)NC(c2ccc3c(c2)OCO3)C=C1c1ccccc1` (stereo not drawn), the growth was 80.2%.
The result for `COc1cc(/C=C\C(=O)O)ccc1OCc1ccccc1` reads 103%; that for `CCN(CC)c1ccc(/C=N/NC(=O)CSc2nc3ccccc3c(=O)n2Cc2ccc(S(N)(=O)=O)cc2)c(O)c1`, 38.8%; that for `Cc1ccc(S(=O)(=O)NNC(=O)/C(=C\c2ccc(Cl)cc2)c2nc3ccccc3s2)cc1`, 68.4%.
With `CCOC(=O)[C@@H]1CCCN(S(=O)(=O)c2ccc(S(=O)(=O)N(CC)CC)c(F)c2)C1`, the growth is 90.9%.
The result for `Cc1ccc(CNc2c3ccccc3nc3cc(NC(=O)CCN4CCCC4)ccc23)cc1` reads 4.1% (active).
Regarding `COc1ccc(CC(C)=C(c2ccc(OCCN3CCCCCC3)cc2)c2ccc(OCCN3CCCCCC3)cc2)cc1`, the growth was -92.9% (active).
For the molecule `CCCCNC(=O)Oc1ccc(/C(=C(\C)c2ccccc2)c2ccc(OCCN3CCCCC3)cc2)cc1`, the growth was 84.6%.
As for `Cn1c2ccccc2c2c3c(c4c5ccccc5n(C)c4c21)C(=O)OC3`, the growth was 68.1%.
The result for `CNC(=O)c1cc(Cn2nc(C)c(NC(=O)Nc3ccc(Cl)c(C(F)(F)F)c3)c2C)ccn1` reads 68%.
`O=C(Nc1ccc(NC(=O)c2cc(=O)[nH]c3ccccc23)cc1)Nc1cccc(Cl)c1`: the growth was 74.4%.
Next, `COc1ccc(C(=O)CSc2nc(-c3cc(OC)ccc3OC)cc(-c3ccc(Cl)cc3)c2C#N)cc1`: 30.9%; `Cc1cc(C)c(S(=O)(=O)Oc2ccccc2[N+](=O)[O-])c(C)c1`: -18.4% (active).
With `O=C(CCN1CCCC1)Nc1ccc2c(NCc3ccccc3)c3ccccc3nc2c1`, the growth is -15.4% (active).
On to `CCN(CC)c1ccc(/C=N/NC(=O)CSc2nc3ccccc3c(=O)n2CCc2ccc(S(N)(=O)=O)cc2)c(O)c1`, for which the growth was 59.2%.
In the case of `O=C(CSc1nc2sc3c(c2c(=O)n1-c1ccc(Cl)cc1)CCCC3)Nc1nc(-c2cccc(Br)c2)cs1`, the growth is 41.7%.
Regarding `COc1ccc(C(C)=O)c(OC)c1`, the growth is 91.7%.
Consider `COc1cccc(-c2nc3occn3c2-c2ccnc(NCCCNS(=O)(=O)c3ccc(C(F)(F)F)cc3)n2)c1`, for which the growth was 103%.
Take `C=C1C(=O)O[C@H]2[C@H]1CC/C(C(=O)NCCCCCNC(=O)/C1=C/CC[C@@]3(C)O[C@H]3[C@H]3OC(=O)C(=C)[C@@H]3CC1)=C\CC[C@@]1(C)O[C@@H]21`: the growth is 103%.
Consider `C=C1C(=O)O[C@H]2[C@H]1CC/C(COC(=O)NCc1c[nH]c3ccc(F)cc13)=C\CC[C@@]1(C)O[C@@H]21`, for which the growth was 26.4%.
As for `Cc1cc2nc3c4cccc(O)c4n(CCN(C)C)c3nc2cc1C`, the growth was 25.8%.
Regarding `O=C(Cc1ccccc1)NNc1nc(Cl)nc(N2CCN(C(c3ccccc3)c3ccccc3)CC2)n1`, the growth is 96%.

For the origin of these results see PubChem BioAssay (NCI).
